Screening data from PubChem BioAssay.
This is one part of a sample in which hits are shown more often than they occur.
IDH1 R132H inh: human IDH1 R132H inhibition; IDH1-R132H enzyme, NADPH consumption, diaphorase/resazurin fluorescence; Potency, µM (doses to about 76.6 µM), hits mostly inhibitors; AID 602179; 0.093% of 390,000 active; further: nearly all actives have a fitted effect of over 65% in size
Target sequence (O75874 whole entry R132H, stated change not applied): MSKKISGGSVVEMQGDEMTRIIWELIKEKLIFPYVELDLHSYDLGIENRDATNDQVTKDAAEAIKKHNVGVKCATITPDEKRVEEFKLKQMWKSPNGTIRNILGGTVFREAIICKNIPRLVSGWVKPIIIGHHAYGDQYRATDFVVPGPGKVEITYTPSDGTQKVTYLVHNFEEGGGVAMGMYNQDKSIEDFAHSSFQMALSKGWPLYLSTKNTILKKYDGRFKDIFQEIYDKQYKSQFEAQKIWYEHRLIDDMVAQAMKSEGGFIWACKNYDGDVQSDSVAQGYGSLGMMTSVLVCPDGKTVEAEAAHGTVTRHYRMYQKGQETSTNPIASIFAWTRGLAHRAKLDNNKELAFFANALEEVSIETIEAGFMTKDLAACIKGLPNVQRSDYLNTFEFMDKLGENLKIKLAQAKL
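IDH1-R132H (0.5 ug/mL dispensed) in pH 7.5 Tris buffer was preincubated 30 min with compound, then given a substrate mix of 0.016 mM NADPH and 2 mM alpha-KG for 80 min at room temperature; remaining NADPH was read by diaphorase/resazurin fluorescence.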
Mito fusion act: mitochondrial division inhibition or fusion activation; Potency, µM (highest dose often 46.1 µM), most hits filed as activators; S. cerevisiae fusion-defective mutant growth rescue, CellTiterGlo 48 h; 0.23% of 320,000 active; further: nearly all actives have a fitted effect of over 45% in size
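S. cerevisiae fusion-defective temperature-sensitive mutants (e.g. fzo1-1, mgm1-5) grown 48 h at 37C in YPEG (ethanol/glycerol non-fermentable) medium with 23 nl compound per well; growth rescue read as CellTiterGlo luminescence.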
ClpP mod: qHTS Assay for Activators of ClpP | 1.9% of 340,000 active | purified B. subtilis ClpP, FRET peptide cleavage, 20 min | AID 651965, 2013 | Potency, µM (highest dose often 57.5 µM); active means well fitted falling curve with a large enough effect; inconclusive means small, poorly fitted or top-dose-only effect; inactive means no such curve, though single readings can be large or run the other way; further: the source files actives as falling curves though it sought activators and does not explain the sign; nearly all actives have a fitted effect of over 65% in size
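Buffer: 100 mM Tris/HCl pH8, 100 mM KCl, 0.05% low protease BSA, 2.5% glycerol, 0.01% Tween-20. ClpP 10 microg/mL final; 20 min RT; delta FRET normalized to ADEP and DMSO controls.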
S-ASM inh: blocks human secretory acid sphingomyelinase; placental ASM, HMU-PC fluorogenic substrate, 60 min; Potency, µM (series often up to 57.5 µM), hits mostly inhibitors; 0.006% of 340,000 active
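Human placenta-derived ASM enzyme was preincubated with compound for 10 minutes at room temperature, then given fluorogenic substrate HMU-PC0 (9 uM final) for 60 minutes at 37 °C; a pH 10 stop preceded fluorescence reading at Ex 386/Em 447 nm.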
RGS4 inh: blocks human RGS4-accelerated GTP hydrolysis | Transcreener GDP fluorescence polarization, RGS4-accelerated GTP hydrolysis | 0.039% of 390,000 active | AID 504845 | Potency, µM (highest dose often 114 µM), most hits filed as inhibitors; further: nearly all actives have a fitted effect of over 75% in size
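MLSMR compounds (23 nl, pin-transferred) preincubated 10 min at room temperature with a 500nM (2x) first reagent, then RGS4 at 900nM (2x) plus Transcreener GDP mix added; fluorescence polarization (620/688 nm) read before and after 90 min at 30 °C.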
LDHA block: inhibitors of human lactate dehydrogenase A; purified LDHA, NADH/diaphorase-resazurin fluorescence; stronger effect = lower value; activity change, % (values are at about 110 or 230 µM); 0.15% of 480,000 active; AID 1347041; in the data active means activity change below about -30%; inconclusive means mostly about -25% to -30%
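Enzyme activity of human lactate dehydrogenase 5 (2 nM; 0.06 mM NADH, 0.2 mM pyruvate, 5 min, RT) is measured via a resazurin/diaphorase fluorescence readout of residual NADH.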
Numbers stand for hits; . = inactive; ? = inconclusive; / = no result given; [ ] = dose if it differs, or a comment. Unless noted, the call rests on the fitted dose curve; in most records, active means well fitted curve in the direction sought with a large enough effect; inconclusive means small, poorly fitted or top-dose-only effect, or another doubt; inactive means no such curve, though single readings can be large; an effect the other way counts as inactive or inconclusive.

SMILES	IDH1 R132H inh	Mito fusion act	ClpP mod	S-ASM inh	RGS4 inh	LDHA block
O=C(NCc1ccco1)c1ccc(COc2cccc3ccccc23)cc1	.	.	11.2µM	.	.	.
Cc1cc(NC(=O)c2cc(Cl)ccc2Cl)ccc1-c1cc2ccccc2oc1=O	.	/	11.2µM	/	.	.
CCC(NC(=O)c1ccccc1)c1ccccc1OC(F)F (stereo not drawn)	/	/	/	/	/	.
Cc1cc(C)c2nc(SCC(=O)NCC(C)C)cc(C)c2c1	/	/	/	/	/	.
CC(=O)N/C(=C/c1ccc2c(c1)OCO2)C(=O)NC(Cc1ccccc1)C(=O)O (stereo not drawn)	.	/	32µM	.	.	.
COc1ccc(-c2nc(C#N)c(N3CC(C)OC(C)C3)o2)cc1OC (stereo not drawn)	.	.	0.71µM	.	.	.
N#Cc1c(-c2ccccc2)cc(-c2ccc3c(c2)OCO3)[nH]c1=O	.	.	17.8µM	.	.	.
Cc1cccc(OCc2cccc(C(N)=O)c2)c1	/	/	/	/	/	.
O=C(c1cn(-c2ccccc2)nc1-c1ccc(F)cc1)N1CCOCC1	.	.	.	.	.	.
Cc1cc(N)n2ncc(-c3cccc(Br)c3)c2n1	.	.	18µM	.	.	.
Cc1noc(C)c1S(=O)(=O)Nc1ccccc1SCc1cc(=O)n2cc(Cl)ccc2n1	/	/	/	/	/	.
N#CC1(NC(=O)CN(CCCO)CC(F)(F)F)CCCCCC1	/	/	/	/	/	.
COC(=O)[C@]1(Cc2ccccc2)N[C@H](c2ccc(-c3cc(C(C)=O)cs3)cc2)[C@@H]2C(=O)N(C)C(=O)[C@@H]21	.	.	18µM	.	.	.
CCOc1cc(N2CCOCC2)c(OCC)cc1NC(=O)c1ccc(OCc2c(C)noc2C)c(OC)c1	.	.	11µM	.	.	.
CC(C)C/C=C(/C#N)c1nc2ccccc2[nH]1	/	/	/	/	/	.
COc1ccc(-c2ccc(=O)n(C3CCc4ccccc4NC3=O)n2)c(F)c1 (stereo not drawn)	/	/	/	/	/	.
COc1ccc(-c2ccc(N(C)C)cc2)cc1C1C2C=CCC(C)C2C(=O)N1Cc1ccccc1 (stereo not drawn)	/	/	/	/	.	/
COC(=O)c1[nH]c2ccc(C)cc2c1NC(=O)CCN1CCCC(C)C1 (stereo not drawn)	/	/	/	/	/	.
CCC(C(=O)Nc1ccccc1OCc1cc(=O)n2ccc(C)cc2n1)c1ccccc1 (stereo not drawn)	/	/	/	/	/	.
CC(C)n1ncc2c(C(=O)NCCc3ccc(S(N)(=O)=O)cc3)cc(C3CC3)nc21	.	.	32µM	.	.	.
Cc1cccc(N2CCN(C(C(=O)O)c3cn(C)c4ccc(C(=O)O)cc34)CC2)c1C (stereo not drawn)	/	/	/	/	/	.
O=C1Nc2ccc(Cl)cc2C12Nc1ccccc1-c1nnc(SCc3ccccc3F)nc1O2 (stereo not drawn)	.	.	.	/	.	.
COc1ccc(CNC(=O)CN(c2cccc(Cl)c2Cl)S(=O)(=O)c2ccccc2)cc1	/	/	/	/	/	.
CC1(C)CC(=O)c2cc(OCC(=O)N3CCCCCC3)ccc2O1	.	.	28µM	.	.	.
CNC(=S)NNC(=O)c1ccc(C)c(Cl)c1	/	/	/	/	/	.
SMILES	IDH1 R132H inh	Mito fusion act	ClpP mod	S-ASM inh	RGS4 inh	LDHA block
O=C(Cc1c[nH]c2ccccc12)NCCc1ccc(Cl)cc1	/	/	/	/	/	.
O=C(OCC(=O)N1CCc2ccccc21)c1ccc[nH]c1=O	.	.	28µM	.	.	.
O=C(CCn1nc(-c2ccc(Cl)cc2)c2ccccc2c1=O)N1CCCCC1	/	/	/	/	/	.
N#CC(=Cc1ccccn1)c1nc(-c2ccc(Cl)cc2)cs1	.	/	25µM	/	/	.
CCOC(=O)C(C(=O)OCC)C1N=C(N)N=C2Oc3ccccc3N21 (stereo not drawn)	.	.	25.1µM	.	.	.
COc1ccccc1NC(=O)N1CCC(Cc2ccccc2)CC1	/	/	/	/	/	.
COc1cccc(-c2nc(SCC(=O)NC3CCCC3)c(-c3ccc(F)cc3)[nH]2)c1	.	/	35µM	/	.	.
COc1ccc(C2Nc3ccccc3-c3cc(C)nn32)c(OC)c1 (stereo not drawn)	.	/	32µM	/	.	.
CCOC(=O)C1CCN(c2nc(-c3ccccc3)nc3c2oc2ccccc23)CC1	.	.	32µM	.	.	.
CC(=O)N/C(=C\c1ccc2c(c1)OCO2)C(=O)NC(C(=O)O)c1ccccc1 (stereo not drawn)	.	.	/	.	.	.
